# Hits are enriched below; roughly 11% of the tested compounds scored in any of these assays.
# BAZ2B inh – qHTS Assay for Inhibitors of BAZ2B | AID 504333, 2011 | AlphaScreen BAZ2B-H3K14Ac peptide displacement | Bromodomain adjacent to zinc finger domain protein 2B (Homo sapiens), Q9UIF8 | hit rate 4.4% among 360,000 | Potency, µM (titrated, usually from 114 µM), for the others: at the top dose activity change, negative = inhibition, most hits filed as inhibitors; further: on the % scale 0 is the no-effect control and ±100 the full control effect; nearly all actives have a fitted effect of over 60% in size
#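 AlphaScreen displacement: compounds (up to 110uM) incubated 30 min at room temperature with a preformed 50 nM BAZ2B/50 nM biotinylated H3K14Ac peptide complex in PBS pH 7.4 with Tween-20. Donor and acceptor beads at 10 ug/mL final added, 20 min light-protected before reading.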
# G9a inh – qHTS Assay for Inhibitors of Histone Lysine Methyltransferase G9a | Potency, µM (top dose mostly 102 µM), without a hit: at the top dose activity, negative = inhibition, usual class: inhibitors | AID 504332, 2011 | G9a H3K9 monomethylation, AlphaScreen, 2 h | hit rate 8.8% among 350,000; further: on the % scale 0 is the no-effect control and ±100 the full control effect; nearly all actives have a fitted effect of over 75% in size
# Target sequence (Q96KQ7 913-1193 limits assumed): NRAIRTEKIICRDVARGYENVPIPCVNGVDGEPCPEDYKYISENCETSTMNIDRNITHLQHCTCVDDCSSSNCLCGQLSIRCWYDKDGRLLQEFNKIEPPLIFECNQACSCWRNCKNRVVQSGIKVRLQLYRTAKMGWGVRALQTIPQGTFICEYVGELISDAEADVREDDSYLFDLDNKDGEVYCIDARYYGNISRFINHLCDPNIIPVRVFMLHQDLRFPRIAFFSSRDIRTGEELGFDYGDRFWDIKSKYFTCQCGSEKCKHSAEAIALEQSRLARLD
#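 AlphaScreen read-out: biotin-H3K9 peptide (500 nM) methylation by 20 nM enzyme with 20 uM SAM, 2 h at room temperature after 15 min compound preincubation; anti-monomethyl H3K9 antibody plus donor/acceptor beads, 10 min dark.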
# JMJD2A Tudor – qHTS Assay for Inhibitors of JMJD2A-Tudor Domain; Lysine-specific demethylase 4A (Homo sapiens), O75164; AlphaScreen JMJD2A-Tudor / H3K4me3 peptide binding; Potency, µM (titrated, usually from 114 µM), inactives show at the top dose activity change, negative = inhibition, hits mostly inhibitors; hit rate 4.4% among 390,000; AID 504339, 2011; further: on the % scale 0 is the no-effect control and ±100 the full control effect; nearly all actives have a fitted effect of over 50% in size
# PLK1 PBD block – qHTS for Inhibitors of PLK1-PDB (polo-like kinase 1 - polo-box domain): Primary Screen. AID 720504, 2013. hit rate 2.8% among 360,000. Plk1 PBD binding of FITC phosphopeptide, fluorescence polarization. Potency, µM, inactives show max response, negative = inhibition, actives largely listed as inhibitors. Serine/threonine-protein kinase PLK1 (Homo sapiens), P53350; further: series mostly up to about 57 µM; on the % scale 0 is the no-effect control and ±100 the full control effect; nearly all actives have a fitted effect of over 65% in size
# HP1b chromo inh – HTS for Inhibitors of HP1-beta Chromodomain Interactions with Methylated Histone Tails. AID 540317, 2011. hit rate 0.56% among 390,000. AlphaScreen HP1-beta / biotin-H3K9me3 peptide binding. Potency, µM (top dose mostly 114 µM), for inactives: at the top dose activity change, negative = inhibition, most hits filed as inhibitors. Chromobox protein homolog 1 (Homo sapiens), P83916; further: nearly all actives have a fitted effect of over 70% in size
# Target sequence (P83916 whole entry, looked up): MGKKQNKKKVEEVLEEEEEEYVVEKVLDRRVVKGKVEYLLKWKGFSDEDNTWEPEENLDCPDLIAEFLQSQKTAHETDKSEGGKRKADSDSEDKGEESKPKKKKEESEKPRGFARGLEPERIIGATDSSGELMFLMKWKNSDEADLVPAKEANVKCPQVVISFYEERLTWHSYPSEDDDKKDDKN
#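 Compound inhibition of the preformed complex between 50 nM HP1-beta and 50 nM biotinylated H3K9me3 peptide was read by AlphaScreen. Buffer was PBS pH 7.4 with 0.01% Tween-20. Incubations ran 30 min at room temperature, with 10 ug/mL donor/acceptor beads.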
# VDR inh – Inhibitors of the vitamin D receptor (VDR): qHTS; Vitamin D3 receptor (Homo sapiens), P11473; VDR-SRC2-3 peptide fluorescence polarization, 2 h; Potency, µM, for the others: max response, negative = inhibition, usual class: inhibitors; hit rate 0.93% among 400,000; further: on the % scale 0 is the no-effect control and ±100 the full control effect
#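 Measured by FP: displacement of SRC2-3 coactivator peptide from VDR by library compounds, following a two-hour ambient incubation.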
# Starred values were filed as active, the others as inactive; ? = inconclusive; / = not tested or not shown; [ ] = another dose, or the depositor's remark. The call rests on the fitted dose curve; in most records, active means well fitted curve in the direction sought with a large enough effect; inconclusive means small, poorly fitted or top-dose-only effect, or another doubt; inactive means no such curve, though single readings can be large; an effect the other way counts as inactive or inconclusive. Potency means the concentration at half of the fitted maximal effect.
SMILES,BAZ2B inh,G9a inh,JMJD2A Tudor,PLK1 PBD block,HP1b chromo inh,VDR inh
O=c1[nH]c(NNC(=S)NCc2ccccc2)nc2c1C1(CCCCC1)Cc1ccccc1-2,?,20µM*,?,?,?,-14.1%
CC(=O)c1cccc(NC(=S)N2CCc3ccccc32)c1,-0.4%,35.5µM*,-27.1%,?,4.5%,20.6%
Nc1cc(N)nc(SCC(=O)c2ccccc2)n1,0.3%,9.0%[12.7 µM],-17.1%,23.8µM*,-18.8%,-6.8%
COc1cc(/C=C2/C(=N)N3OC(C)=CC3=NC2=O)ccc1OC(=O)c1ccco1,-5.0%,-34.7%,-12.1%,-4.5%,4.1%,-11.7%
CCCCn1c2ccc(F)cc2c2nnc(SCCN3CCOCC3)nc21,-5.7%,39.8µM*,-17.6%,?,26.2%,-20.5%
Cc1ccc(S(=O)(=O)N2CCN(C(=O)c3ccc(N4CCCC4)c([N+](=O)[O-])c3)CC2)cc1,?,-4.0%[12.7 µM],?,-16.3%,-21.8%,-1.4%
Oc1ccccc1C1=Nc2nc3ccccc3n2C(c2ccccc2)C1 (stereo unspecified),?,12.6µM*,?,-19.8%,4.4%,-20.5%
CC(C)(C)c1ccc(C(=O)Nc2ccc(Cl)cc2)cc1,-6.2%,-64.1%[59 µM],-3.4%,-12.1%,20.3%,-11.6%
COC(=O)c1ccc(Cn2c(=O)cc(C(F)(F)F)c3c(C)nn(C)c32)cc1,-12.3%,32.4%[59 µM],4.3%,/,44.0%,3.5%
CC(C)(C)OC(=O)N1CCC(NC(=O)c2nc[nH]c2C(=O)N2CCc3ccccc3C2)CC1,56.2µM*,-1.6%[0.501 µM],-27.3%,-0.8%,28.5%,-3.5%
Cn1cnc2cc(NCc3ccc(Cl)cc3)ccc21,?,44.7µM*,?,-10.7%,-19.4%,-6.6%
COc1ccc(N=C2O/C(=C/c3sc(=S)n(CC4CCCO4)c3O)N=C2C#N)cc1 (stereo unspecified),8.91µM*,11.2µM*,?,-21.1%,?,26.3%
CCOCCCNC(=S)NCCCNc1nc2c(C)c(C)ccc2cc1C#N,-3.0%,56.2µM*,-9.0%,-21.1%,26.0%,-10.1%
O=[N+]([O-])c1cc(Cl)ccc1Nc1ccccc1,5.01µM*,11.2µM*,28.2µM*,4.7%,17.8µM*,-1.6%
COc1ccc(CNCCc2ccc([N+](=O)[O-])cc2)c(OC)c1OC,50.1µM*,-12.5%[0.501 µM],79.4µM*,-7.0%,1.6%,11.0%
CC1(C(=O)NS(=O)(=O)c2cccc(Cl)c2)CCN1C(=O)C1(c2ccc(Cl)cc2)CCC1 (stereo unspecified),/,/,/,-16.0%,/,/
CSCCC1NC(=O)N(CC(=O)Nc2ccc(N3CCCCC3)cc2)C1=O (stereo unspecified),?,?,-34.2%,-18.1%,25.6%,-2.5%
COc1cc(F)ccc1-c1cc(C(=O)NCc2ccc(C(F)(F)F)cc2)[nH]n1,/,/,/,1.9%,/,/
COc1ccc(/C=C/C(=O)OC(C)CN2CCCCC2)cc1 (stereo unspecified),-27.4%,20µM*,-14.3%,0.2%,25.3%,4.1%
Cc1ccc(NC(=O)CN(C)CC(=O)Nc2ccc(N3CCOCC3)cc2)cc1F,17.8µM*,-142.7%[59 µM],7.94µM*,5.0%,?,-9.1%
CC(Sc1nnc(NC2CCCCC2)s1)C(=O)Nc1ccc2c(c1)C(=O)c1ccccc1C2=O (stereo unspecified),-35.9%,3.55µM*,?,?,-17.3%,9.4%
CSc1ccc(CNc2ccccn2)cc1,-10.1%,44.7µM*,-24.0%,-9.5%,4.1%,2.2%
CC(=O)N(Cc1cc(=O)[nH]c2ccccc12)c1cccc(C)c1,-6.3%,?,31.6µM*,-4.2%,-24.9%,-6.6%
COc1ccc(C(=O)Nc2ccc(Cn3ccnc3)cc2)cc1OC,-36.6%,1.3%,-8.2%,-3.3%,36.9%,-12.6%
COc1ccc(C2C3=C(N=CN(CCN4CCOCC4)C3N)Oc3ccccc32)cc1OC (stereo unspecified),/,/,-17.7%,/,/,/
O=C1NC(=S)S/C1=C1\Sc2ccccc2N1CCCS(=O)(=O)O,?,10µM*,17.1%[11.4 µM],?,?,-5.2%
O=C(O)c1cnc(-c2ccccc2)nc1Sc1ccc(Cl)cc1,-4.7%,25.3%[12.7 µM],-28.4%,21.2µM*,8.0%,-1.8%

# Bioassay records from PubChem.
